Laboratory results from PubChem BioAssay AID1159580 (chemical genetic matrix, 2015).
Several values for one entry are separate records, joined by “and”; a condition that tells them apart may be missing. Identical values can stand only once. Out of some 5,500 compounds screened, about 2,000 (36%) were called active. Another 18% or so got no clear call; they are omitted. No stated cut-off is given here; in the data, active means normalized growth mostly below about 0.91 (no sharp cut-off); inconclusive means no clear call, values can overlap the other calls; inactive means mostly above about 0.92. The list shows a part of the results.

Experiment: chemical genetic growth profiling, strain panel (AID 1159580);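 further: tested at 20 µM; growth read once vehicle control cultures reached saturation at 30 °C; 1 = growth at the plate median or of vehicle wells; lower values mean less growth of the strain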
Conditions: S. cerevisiae deletion strains, growth OD

Measured: normalized growth

CC(=O)[C@@]1(O)CCC2C3C[C@H](C)C4=CC(=O)C=CC4(C)[C@@]3(F)[C@@H](O)C[C@@]21C (stereo partly drawn)
inactive: locus YAL013W, strain DEP1, active compounds read low 0.995 | locus YAL021C, strain ccr4, active compounds read low 0.965 | locus YAL026C, strain drs2, active compounds read low 0.966 | locus YAL030W, strain snc1, active compounds read low 0.961 | locus YBL061C, strain skt5, active compounds read low 0.976 | locus YBR009C, strain hhf1, active compounds read low 0.931 | locus YBR021W, strain FUR4, active compounds read low 0.99 | locus YBR023C, strain chs3, active compounds read low 0.969 | locus YBR171W, strain sec66, active compounds read low 0.973 | locus YBR229C, strain ROT2, active compounds read low 1.01 | locus YBR231C, strain swc5, active compounds read low 0.975 | locus YBR279W, strain paf1, active compounds read low 0.98 | locus YCL011C, strain gbp2, active compounds read low 0.964 | locus YCL016C, strain dcc1, active compounds read low 0.963 | locus YCL029C, strain bik1, active compounds read low 0.997 | locus YCL069W, strain vba3, active compounds read low 0.979 | locus YCR088W, strain abp1, active compounds read low 0.973 | locus YDL005C, strain med2, active compounds read low 0.962 | locus YDL035C, strain GPR1, active compounds read low 0.986 | locus YDL040C, strain nat1, active compounds read low 0.983 | locus YDL074C, strain BRE1, active compounds read low 0.981 | locus YDL101C, strain DUN1, active compounds read low 1.02 | locus YDL134C, strain PPH21, active compounds read low 0.99 | locus YDL185W, strain tfp1, active compounds read low 1.03 | locus YDL192W, strain arf1, active compounds read low 1.01 | locus YDR001C, strain nth1, active compounds read low 0.977 | locus YDR069C, strain doa4, active compounds read low 0.969 | locus YDR101C, strain arx1, active compounds read low 0.971 | locus YDR137W, strain rgp1, active compounds read low 0.975 | locus YDR150W, strain NUM1, active compounds read low 0.991 | locus YDR159W, strain sac3, active compounds read low 0.929 | locus YDR162C, strain NBP2, active compounds read low 0.984 | locus YDR195W, strain ref2 0.98 | locus YDR297W, strain sur2, active compounds read low 0.975 | locus YDR318W, strain mcm21, active compounds read low 1.01 | locus YDR334W, strain swr1, active compounds read low 0.976 | locus YDR335W, strain msn5, active compounds read low 0.965 | locus YDR388W, active compounds read low 1.01 | locus YDR392W, strain spt3, active compounds read low 0.936 | locus YDR502C, strain sam2, active compounds read low 1.01 | locus YEL003W, strain gim4, active compounds read low 0.971 | locus YEL037C, strain rad23, active compounds read low 0.975 | locus YEL061C, strain CIN8 (second series), active compounds read low 0.962 | locus YEL061C, strain CIN8, active compounds read low 0.989 | locus YER015W, strain faa2, active compounds read low 0.977 | locus YER016W, strain bim1, active compounds read low 0.933 | locus YER110C, active compounds read low 1.02 | locus YER111C, strain swi4, active compounds read low 0.969 | locus YER155C, strain BEM2 (second series), active compounds read low 1.03 | locus YER155C, strain BEM2, active compounds read low 1.01 | locus YER167W, strain BCK2, active compounds read low 0.988 | locus YFR010W, strain ubp6, active compounds read low 0.953 | locus YGL078C, strain dbp3, active compounds read low 1 | locus YGL086W, strain mad1, active compounds read low 0.985 | locus YGL167C, strain pmr1, active compounds read low 0.977 | locus YGL173C, strain kem1, active compounds read low 0.976 | locus YGL227W, strain vid30, active compounds read low 0.988 | locus YGL240W, strain doc1, active compounds read low 0.955 | locus YGL248W, strain PDE1, active compounds read low 1.01 | locus YGL253W, strain hxk2, active compounds read low 0.961 | locus YGR078C, strain PAC10, active compounds read low 1 | locus YGR135W, strain pre9, active compounds read low 1.05 | locus YGR252W, strain gcn5, active compounds read low 1.08 | locus YHR013C, strain ard1, active compounds read low 0.905 | locus YHR027C, strain rpn1, active compounds read low 0.971 | locus YHR030C, strain SLT2, active compounds read low 0.979 and 0.988 | locus YHR079C, strain IRE1 (second series), active compounds read low 1.01 | locus YHR079C, strain IRE1, active compounds read low 0.971 | locus YHR094C, strain hxt1, active compounds read low 1.01 | locus YHR129C, strain ARP1, active compounds read low 1.01 | locus YHR142W, strain chs7, active compounds read low 0.96 | locus YHR200W, strain rpn10, active compounds read low 1.01 | locus YIL066C, strain RNR3, active compounds read low 0.996 | locus YIL073C, strain SPO22, active compounds read low 1.02 | locus YIL125W, strain kgd1, active compounds read low 1 | locus YIR030C, strain dcg1, active compounds read low 1 | locus YJL092W, strain hpr5, active compounds read low 0.983 | locus YJL095W, strain BCK1 (second series), active compounds read low 0.985 | locus YJL095W, strain BCK1, active compounds read low 1.02 and 0.999 | locus YJL115W, strain asf1, active compounds read low 0.954 | locus YJL129C, strain trk1, active compounds read low 0.968 | locus YJL134W, strain LCB3, active compounds read low 1.01 | locus YJL154C, strain vps35, active compounds read low 0.984 | locus YJL164C, strain tpk1, active compounds read low 0.937 | locus YJL166W, strain qcr8, active compounds read low 0.979 | locus YJL168C, strain set2, active compounds read low 1 | locus YJL187C, strain SWE1 (second series), active compounds read low 1.02 | locus YJR043C, strain POL32, active compounds read low 0.99
